PMC7862700, “An all-to-all approach to the identification of sequence-specific readers for epigenetic DNA modifications on cytosine”

Columns and labels:
Assay in all cases: DAPPL (digital affinity profiling via proximity ligation, sequencing); 10 mM Tris-HCl pH 7.5, 50 mM NaCl, 1 mM DTT, 4% glycerol, room temperature, 30 min; GST-TFs on glutathione beads, 16-mer random dsDNA library, 0.1% formaldehyde crosslink after washing; high values mean tight binding
FEV = molecular target: T1, FEV (Homo sapiens, UniProt Q99581 1-238); conditions: protein: recombinant; tags: N-terminal GST; dsDNA, one strand shown
T1 sequence: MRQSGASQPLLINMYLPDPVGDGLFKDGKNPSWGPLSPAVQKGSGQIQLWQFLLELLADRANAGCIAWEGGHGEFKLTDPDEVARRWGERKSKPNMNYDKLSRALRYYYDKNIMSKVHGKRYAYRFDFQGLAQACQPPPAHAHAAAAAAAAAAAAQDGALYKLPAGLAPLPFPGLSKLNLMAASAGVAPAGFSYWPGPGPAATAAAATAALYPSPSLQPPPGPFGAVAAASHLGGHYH
Procedure, shortened: (§1)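 Binding signal is defined as a hexamer's read frequency for one factor over its frequency for the tag-only sample. To obtain reads, GST-fused human transcription factors were expressed in yeast, captured on glutathione beads, barcoded with DNA and pooled with that sample. Pools met 200 nmole of a 16-mer random double-stranded DNA library in Tris/NaCl/DTT/glycerol buffer for 30 min at room temperature before washing, 0.1% formaldehyde crosslinking, proximity ligation (BsaI/T4 ligase, 1 h, 37 °C), PCR and Illumina NextSeq500 sequencing.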

ETV5 = ETV5 (Homo sapiens, UniProt P41161 1-510); conditions: protein: recombinant; tags: N-terminal GST; dsDNA, one strand shown
Sequence of ETV5 (P41161 whole entry): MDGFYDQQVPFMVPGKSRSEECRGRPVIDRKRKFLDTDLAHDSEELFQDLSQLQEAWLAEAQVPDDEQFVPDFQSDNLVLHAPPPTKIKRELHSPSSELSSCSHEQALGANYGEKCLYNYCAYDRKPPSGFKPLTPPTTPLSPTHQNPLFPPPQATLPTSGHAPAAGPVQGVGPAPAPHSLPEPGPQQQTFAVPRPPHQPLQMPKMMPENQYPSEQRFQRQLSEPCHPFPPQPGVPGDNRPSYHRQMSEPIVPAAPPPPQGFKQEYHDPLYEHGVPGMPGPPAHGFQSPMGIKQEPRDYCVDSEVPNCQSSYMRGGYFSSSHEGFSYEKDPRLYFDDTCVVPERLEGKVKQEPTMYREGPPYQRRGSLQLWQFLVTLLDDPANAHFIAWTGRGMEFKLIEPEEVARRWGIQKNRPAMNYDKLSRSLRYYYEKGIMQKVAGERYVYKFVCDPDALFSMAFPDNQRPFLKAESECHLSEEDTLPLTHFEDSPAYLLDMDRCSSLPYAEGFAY
Procedure, shortened: as §1

HSF1 = HSF1 (Homo sapiens, UniProt Q00613 1-529); conditions: protein: recombinant; tags: N-terminal GST; chain copies: 3; dsDNA, one strand shown
Sequence of HSF1 (Q00613 whole entry): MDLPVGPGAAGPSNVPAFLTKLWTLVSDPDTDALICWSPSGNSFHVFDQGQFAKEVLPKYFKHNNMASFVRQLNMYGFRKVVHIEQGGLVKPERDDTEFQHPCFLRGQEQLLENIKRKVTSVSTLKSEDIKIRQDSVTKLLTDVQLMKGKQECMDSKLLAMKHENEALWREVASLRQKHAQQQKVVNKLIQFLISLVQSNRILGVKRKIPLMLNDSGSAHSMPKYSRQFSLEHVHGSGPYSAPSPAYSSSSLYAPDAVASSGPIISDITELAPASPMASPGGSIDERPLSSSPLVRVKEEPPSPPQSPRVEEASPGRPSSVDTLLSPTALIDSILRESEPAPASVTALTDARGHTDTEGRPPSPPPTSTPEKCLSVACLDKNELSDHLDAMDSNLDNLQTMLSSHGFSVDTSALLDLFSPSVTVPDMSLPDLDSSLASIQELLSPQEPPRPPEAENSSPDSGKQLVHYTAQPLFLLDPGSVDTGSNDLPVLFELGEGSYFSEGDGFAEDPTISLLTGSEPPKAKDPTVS
Procedure, shortened: as §1

SPIC = molecular target: T2, SPIC (Homo sapiens, UniProt Q8N5J4 1-248); conditions: protein: recombinant; tags: N-terminal GST; dsDNA, one strand shown
T2 sequence: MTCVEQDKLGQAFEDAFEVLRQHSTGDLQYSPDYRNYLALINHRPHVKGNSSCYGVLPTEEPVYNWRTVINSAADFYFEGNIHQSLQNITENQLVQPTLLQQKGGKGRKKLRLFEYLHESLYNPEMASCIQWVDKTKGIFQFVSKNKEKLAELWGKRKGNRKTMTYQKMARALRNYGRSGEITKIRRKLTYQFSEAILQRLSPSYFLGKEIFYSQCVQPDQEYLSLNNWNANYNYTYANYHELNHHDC
Procedure, shortened: as §1

ELF4 = ELF4 (Homo sapiens, UniProt Q99607 1-663); conditions: protein: recombinant; tags: N-terminal GST; dsDNA, one strand shown
Sequence of ELF4 (Q99607 whole entry): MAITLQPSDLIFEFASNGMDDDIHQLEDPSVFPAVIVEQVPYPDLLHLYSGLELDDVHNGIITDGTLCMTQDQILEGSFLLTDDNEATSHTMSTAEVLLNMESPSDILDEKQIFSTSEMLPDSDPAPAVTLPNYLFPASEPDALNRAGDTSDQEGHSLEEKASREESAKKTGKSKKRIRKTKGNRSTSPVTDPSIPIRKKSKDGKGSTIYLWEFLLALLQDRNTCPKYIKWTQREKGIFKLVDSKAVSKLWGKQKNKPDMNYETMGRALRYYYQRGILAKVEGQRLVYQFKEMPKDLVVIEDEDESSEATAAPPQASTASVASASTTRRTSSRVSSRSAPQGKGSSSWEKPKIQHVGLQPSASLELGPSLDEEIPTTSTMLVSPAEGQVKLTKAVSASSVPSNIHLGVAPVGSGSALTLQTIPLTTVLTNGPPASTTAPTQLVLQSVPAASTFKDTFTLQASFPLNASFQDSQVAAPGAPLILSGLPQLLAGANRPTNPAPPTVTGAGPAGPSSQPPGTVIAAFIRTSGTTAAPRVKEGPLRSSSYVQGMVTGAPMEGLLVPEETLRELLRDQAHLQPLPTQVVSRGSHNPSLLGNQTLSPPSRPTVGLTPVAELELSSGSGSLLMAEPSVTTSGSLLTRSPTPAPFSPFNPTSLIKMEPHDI
Procedure, shortened: as §1

ELK4 = molecular target: T3, ELK4 (Homo sapiens, UniProt P28324-2 1-405); conditions: protein: recombinant; tags: N-terminal GST; dsDNA, one strand shown
T3 sequence: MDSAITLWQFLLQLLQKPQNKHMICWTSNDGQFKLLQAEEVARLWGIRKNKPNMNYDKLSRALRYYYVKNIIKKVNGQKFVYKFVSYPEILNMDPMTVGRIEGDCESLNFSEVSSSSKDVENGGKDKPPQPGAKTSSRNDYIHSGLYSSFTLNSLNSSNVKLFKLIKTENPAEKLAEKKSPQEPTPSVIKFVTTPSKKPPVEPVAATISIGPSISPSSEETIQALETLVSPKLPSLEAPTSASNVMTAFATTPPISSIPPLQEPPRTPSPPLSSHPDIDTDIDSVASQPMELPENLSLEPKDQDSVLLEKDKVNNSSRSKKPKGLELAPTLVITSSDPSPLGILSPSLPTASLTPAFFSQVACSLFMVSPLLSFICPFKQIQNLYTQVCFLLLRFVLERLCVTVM
Procedure, shortened: as §1

ETV2 = molecular target: T4, ETV2 (Homo sapiens, UniProt O00321 1-342); conditions: protein: recombinant; tags: N-terminal GST; dsDNA, one strand shown
T4 sequence: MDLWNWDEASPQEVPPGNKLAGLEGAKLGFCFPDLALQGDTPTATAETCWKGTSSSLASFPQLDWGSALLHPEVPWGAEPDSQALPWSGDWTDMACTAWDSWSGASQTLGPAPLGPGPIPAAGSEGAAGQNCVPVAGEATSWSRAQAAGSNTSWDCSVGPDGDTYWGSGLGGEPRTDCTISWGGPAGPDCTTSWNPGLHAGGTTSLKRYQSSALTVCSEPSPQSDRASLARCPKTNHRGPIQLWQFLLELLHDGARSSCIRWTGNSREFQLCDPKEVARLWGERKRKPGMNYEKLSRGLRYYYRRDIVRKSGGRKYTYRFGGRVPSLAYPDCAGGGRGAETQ
Procedure, shortened: as §1

ELF3 = molecular target: T5, ELF3 (Homo sapiens, UniProt P78545 1-371); conditions: protein: recombinant; tags: N-terminal GST; dsDNA, one strand shown
T5 sequence: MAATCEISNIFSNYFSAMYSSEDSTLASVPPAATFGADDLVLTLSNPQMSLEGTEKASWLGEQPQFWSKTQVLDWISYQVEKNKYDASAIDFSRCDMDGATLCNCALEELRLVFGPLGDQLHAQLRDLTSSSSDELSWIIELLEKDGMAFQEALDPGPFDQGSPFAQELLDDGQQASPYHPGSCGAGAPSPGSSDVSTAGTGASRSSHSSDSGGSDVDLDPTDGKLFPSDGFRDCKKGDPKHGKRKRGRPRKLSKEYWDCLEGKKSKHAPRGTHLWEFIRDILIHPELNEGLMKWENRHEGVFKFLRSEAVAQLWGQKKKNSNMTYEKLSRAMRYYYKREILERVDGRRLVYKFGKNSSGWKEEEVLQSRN
Procedure, shortened: as §1

CRX = CRX (Homo sapiens, UniProt O43186 1-299); conditions: protein: recombinant; tags: N-terminal GST; dsDNA, one strand shown
Sequence of CRX (O43186 whole entry): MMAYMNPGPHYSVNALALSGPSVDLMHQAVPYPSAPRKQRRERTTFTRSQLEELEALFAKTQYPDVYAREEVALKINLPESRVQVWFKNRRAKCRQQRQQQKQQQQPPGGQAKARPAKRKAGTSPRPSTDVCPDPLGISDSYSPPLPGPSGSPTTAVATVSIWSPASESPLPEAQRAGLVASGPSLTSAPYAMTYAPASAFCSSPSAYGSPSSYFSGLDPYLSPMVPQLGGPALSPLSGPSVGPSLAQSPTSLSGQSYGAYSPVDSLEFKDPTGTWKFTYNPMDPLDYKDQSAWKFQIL
Procedure, shortened: as §1

ETV1 = ETV1 (Homo sapiens, UniProt P50549 1-477); conditions: protein: recombinant; tags: N-terminal GST; dsDNA, one strand shown
Sequence of ETV1 (P50549 whole entry): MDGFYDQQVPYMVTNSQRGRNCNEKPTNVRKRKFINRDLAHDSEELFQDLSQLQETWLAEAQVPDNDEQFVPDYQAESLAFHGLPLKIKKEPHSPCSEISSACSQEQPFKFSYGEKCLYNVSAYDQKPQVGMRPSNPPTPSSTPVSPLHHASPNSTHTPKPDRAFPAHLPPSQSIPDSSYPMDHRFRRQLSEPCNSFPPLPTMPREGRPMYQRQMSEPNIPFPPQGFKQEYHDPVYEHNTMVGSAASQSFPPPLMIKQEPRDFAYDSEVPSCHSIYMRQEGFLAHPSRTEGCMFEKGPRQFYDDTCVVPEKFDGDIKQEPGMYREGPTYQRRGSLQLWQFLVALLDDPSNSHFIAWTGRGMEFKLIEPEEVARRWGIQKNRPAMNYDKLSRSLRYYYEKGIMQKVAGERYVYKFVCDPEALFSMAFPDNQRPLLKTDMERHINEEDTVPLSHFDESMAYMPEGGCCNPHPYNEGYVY
Procedure, shortened: as §1

ACTCTC
binding signal (FEV): 1.42 fold enrichment (6-mer frequency, TF over GST control) | binding signal (ETV5): 1.42 fold enrichment (6-mer frequency, TF over GST control) | binding signal (HSF1): 1.55 fold enrichment (6-mer frequency, TF over GST control) | binding signal (SPIC): 1.47 fold enrichment (6-mer frequency, TF over GST control) | binding signal (ELF4): 1.49 fold enrichment (6-mer frequency, TF over GST control) | binding signal (ELK4): 1.55 fold enrichment (6-mer frequency, TF over GST control) | binding signal (ETV2): 1.39 fold enrichment (6-mer frequency, TF over GST control) | binding signal (ELF3): 1.88 fold enrichment (6-mer frequency, TF over GST control) | binding signal (CRX): 1.31 fold enrichment (6-mer frequency, TF over GST control) | binding signal (ETV1): 1.53 fold enrichment (6-mer frequency, TF over GST control)
